Assay results as given in the supplement of paper PMC7411054.

What was measured:
Test in all cases: phenotypically active (imaging signature differs from DMSO and reproducible) at any of 0.3-9 uM (binary (1 = active, 0 = inactive)); higher = active
Conditions in all cases: treatment time: 24 h
A549-ACTB-RAB5A = test system: A549-ACTB-RAB5A
How it was run: (§1)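 Live-cell features were measured per well and normalised to solvent control wells after fifteen gene-edited A549, HepG2 and WPMY1 reporter lines had been treated for 24 h at 0.3, 1, 3 or 9 µM in four wells each. A condition was deviating when ≥3 of 4 wells sat beyond the 95th percentile of control Euclidean distances. It was reproducible when the median replicate Pearson correlation exceeded the 95th percentile of non-replicates. Phenotypic activity demanded both.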

A549-CANX-COX4 = test system: A549-CANX-COX4
How it was run: as §1

A549-GM130-SQSTM1 = test system: A549-GM130-SQSTM1
How it was run: as §1

A549-TP53BP1-CLTA = test system: A549-TP53BP1-CLTA
How it was run: as §1

A549-TUBA1B-RELA = test system: A549-TUBA1B-RELA
How it was run: as §1

HepG2-ACTB-RAB5A = test system: HepG2-ACTB-RAB5A
How it was run: as §1

HepG2-CANX-COX4 = test system: HepG2-CANX-COX4
How it was run: as §1

HepG2-GM130-SQSTM1 = test system: HepG2-GM130-SQSTM1
How it was run: as §1

HepG2-TP53BP1-CLTA = test system: HepG2-TP53BP1-CLTA
How it was run: as §1

HepG2-TUBA1B-RELA = test system: HepG2-TUBA1B-RELA
How it was run: as §1

WPMY1-ACTB-RAB5A = test system: WPMY1-ACTB-RAB5A
How it was run: as §1

WPMY1-CANX-COX4 = test system: WPMY1-CANX-COX4
How it was run: as §1

WPMY1-GM130-SQSTM1 = test system: WPMY1-GM130-SQSTM1
How it was run: as §1

WPMY1-TP53BP1-CLTA = test system: WPMY1-TP53BP1-CLTA
How it was run: as §1

WPMY1-TUBA1B-RELA = test system: WPMY1-TUBA1B-RELA
How it was run: as §1

Measured: phenotypically active

CC(C)N(CCC(C(N)=O)(c1ccccc1)c1ccccn1)C(C)C (stereo not given) [disopyramide]
inactive: A549-ACTB-RAB5A 0 | A549-CANX-COX4 0 | A549-GM130-SQSTM1 0 | A549-TP53BP1-CLTA 0 | A549-TUBA1B-RELA 0 | HepG2-ACTB-RAB5A 0 | HepG2-CANX-COX4 0 | HepG2-GM130-SQSTM1 0 | HepG2-TP53BP1-CLTA 0 | HepG2-TUBA1B-RELA 0 | WPMY1-ACTB-RAB5A 0 | WPMY1-CANX-COX4 0 | WPMY1-GM130-SQSTM1 0 | WPMY1-TP53BP1-CLTA 0 | WPMY1-TUBA1B-RELA 0

CC(=O)O[C@H]1C[C@@H]2CC[C@@H]3[C@H](CC[C@@]4(C)[C@H]3C[C@H]([N+]3(C)CCCCC3)[C@@H]4OC(C)=O)[C@@]2(C)C[C@@H]1[N+]1(C)CCCCC1 [pancuronium]
inactive: A549-ACTB-RAB5A 0 | A549-CANX-COX4 0 | A549-GM130-SQSTM1 0 | A549-TP53BP1-CLTA 0 | A549-TUBA1B-RELA 0 | HepG2-ACTB-RAB5A 0 | HepG2-CANX-COX4 0 | HepG2-GM130-SQSTM1 0 | HepG2-TP53BP1-CLTA 0 | HepG2-TUBA1B-RELA 0 | WPMY1-ACTB-RAB5A 0 | WPMY1-CANX-COX4 0 | WPMY1-GM130-SQSTM1 0 | WPMY1-TP53BP1-CLTA 0 | WPMY1-TUBA1B-RELA 0

O=c1ccc2ccc3occc3c2o1 [Angelicin]
inactive: A549-ACTB-RAB5A 0 | A549-CANX-COX4 0 | A549-GM130-SQSTM1 0 | A549-TP53BP1-CLTA 0 | A549-TUBA1B-RELA 0 | HepG2-ACTB-RAB5A 0 | HepG2-CANX-COX4 0 | HepG2-GM130-SQSTM1 0 | HepG2-TP53BP1-CLTA 0 | HepG2-TUBA1B-RELA 0 | WPMY1-ACTB-RAB5A 0 | WPMY1-CANX-COX4 0 | WPMY1-GM130-SQSTM1 0 | WPMY1-TP53BP1-CLTA 0 | WPMY1-TUBA1B-RELA 0

Cc1ccc(-c2nc3ccc(C)cn3c2CC(=O)N(C)C)cc1 [zolpidem]
inactive: A549-ACTB-RAB5A 0 | A549-CANX-COX4 0 | A549-GM130-SQSTM1 0 | A549-TP53BP1-CLTA 0 | A549-TUBA1B-RELA 0 | HepG2-ACTB-RAB5A 0 | HepG2-CANX-COX4 0 | HepG2-GM130-SQSTM1 0 | HepG2-TP53BP1-CLTA 0 | HepG2-TUBA1B-RELA 0 | WPMY1-ACTB-RAB5A 0 | WPMY1-CANX-COX4 0 | WPMY1-GM130-SQSTM1 0 | WPMY1-TP53BP1-CLTA 0 | WPMY1-TUBA1B-RELA 0

C=C1[C@H]2C[C@@]3([C@@H]1O)[C@@H](C[C@@H]2O)[C@]12[C@@H]4C[C@H]3[C@H]1N(CC)C[C@]4(C)CC[C@@H]2O [Napelline]
inactive: A549-ACTB-RAB5A 0 | A549-CANX-COX4 0 | A549-GM130-SQSTM1 0 | A549-TP53BP1-CLTA 0 | A549-TUBA1B-RELA 0 | HepG2-ACTB-RAB5A 0 | HepG2-CANX-COX4 0 | HepG2-GM130-SQSTM1 0 | HepG2-TP53BP1-CLTA 0 | HepG2-TUBA1B-RELA 0 | WPMY1-ACTB-RAB5A 0 | WPMY1-CANX-COX4 0 | WPMY1-GM130-SQSTM1 0 | WPMY1-TP53BP1-CLTA 0 | WPMY1-TUBA1B-RELA 0
